# Experimental data reported in the supplement of paper PMC12340641.
# In all, about 1,000 compounds were measured (“relative growth recovery (pomalidomide 10 uM = 100%, DMSO = 0%)”: median about -1.6, highest 2% from about 21 on). Shown is part of a subset that was picked to be rich in the highest values.
# Test system: HEK293FT dCK*-IKZF1
# Assay: relative growth recovery (pomalidomide 10 uM = 100%, DMSO = 0%); higher = more growth rescue (IKZF1 fusion degradation)
# Conditions: compound concentration: 5 uM; AraC concentration: 0.3 uM; overnight pretreatment + 4 days AraC
# Procedure: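 Growth recovery screen of the molecular-glue-like (Specs) library. HEK293FT cells expressing a dCK*-IKZF1 fusion (primary) or dCK* alone (counter) were pretreated overnight with compound at 5 uM, then given 0.3 uM AraC for 4 days. Hoechst nuclei were counted by imaging. Primary: normalised to pomalidomide (100%) and DMSO (0%), mean of 2 replicates. Counter: normalised to no-AraC (100%) and AraC+DMSO (0%), single replicate.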
row,SMILES,relative growth recovery [%]
1,Cc1cnc(Nc2cccc(C(C(=O)N(C)C)C3CCN(C(=O)C4CCCCC4)CC3)n2)s1 (centres undefined),1.65
2,Cc1csc(Nc2cccc(C3CN(C(=O)CCCc4ccc(F)cc4)CCO3)n2)n1 (centres undefined),25.2
3,Cc1cnc(Nc2cccc(C3CCCN3C(=O)CCCc3ccc(F)cc3)n2)s1 (centres undefined),0.955
4,COc1ccc(C(=O)Nc2ccc(S(=O)(=O)Nc3ccccn3)cc2)cc1,-5.12
5,Cc1cnc(Nc2cccc(C3(C(N)=O)CCN(C(=O)C4CCCCC4)CC3)n2)s1,-18.2
6,Cc1cnc(Nc2cccc(C3CN(C(=O)CCC4CCCCC4)CCO3)n2)s1 (centres undefined),7.2
7,O=C(CSc1nc2cc(Cl)ccc2[nH]1)Nc1ncccn1,-1.69
8,COc1ccc(Cl)c2c1[nH]c1nc(SCC(=O)Nc3ccc(Cl)cc3)nnc12,2.88
9,Cc1ccnc(NS(=O)(=O)c2ccc(NC(=O)c3ccc(Cl)cc3[N+](=O)[O-])cc2)n1,-0.255
10,Cc1ccc2[nH]c3nc(SCC(=O)Nc4ccc(F)cc4)nnc3c2c1,-0.35
11,Cc1cnc(Nc2cccc(C3CN(C(=O)CN(CCC(C)C)c4ccccc4)CCO3)n2)s1 (centres undefined),-3.83
12,COc1cc(NS(=O)(=O)c2ccc(NC(=O)c3ccc(Br)o3)cc2)nc(OC)n1,2.29
13,Cc1cc(C)nc(NS(=O)(=O)c2ccc(NC(=O)c3ccc(S(=O)(=O)N(C)C)cc3)cc2)n1,-5.78
14,CC(C)N(C(=O)CN1CCOC(c2cccc(Nc3nccs3)n2)C1)C1CCCCC1 (centres undefined),-2.24
15,Cc1csc(Nc2cccc(C3CCN(CC(=O)N4CCC(C(N)=O)CC4)CC3)n2)n1,5.36
16,O=C(C1CCCCC1)N1CCC(Cc2cccc(Nc3nccs3)n2)CC1,4.47
17,COc1ccc(C(=O)Nc2ccc(S(=O)(=O)Nc3cc(OC)nc(OC)n3)cc2)c(OC)c1,3.94
18,O=C(Nc1ccc(S(=O)(=O)Nc2ncccn2)cc1)c1cccc(Br)c1,-4.75
19,Cc1nn(C)c(C)c1/C=C/C(=O)N1CCC(c2cc3ccccc3c(Nc3nccs3)n2)CC1,51.1
20,Cc1csc(Nc2cccc(C3CCCN3C(=O)c3ccc4[nH]c(C(C)C)nc4c3)n2)n1 (centres undefined),36.3
21,Cc1cccc(Nc2nc(-c3sc(NC(=O)c4ccccc4)nc3C)cs2)n1,121
22,Cc1ccnc(NS(=O)(=O)c2ccc(NC(=O)c3cccs3)cc2)n1,3.83

row,SMILES,relative growth recovery [%]
1,Cc1cnc(Nc2cccc(C3CN(C(=O)C4CCOC4)CCO3)n2)s1 (centres undefined),-8.06
2,CC(=O)N1CCCC(c2csc(Nc3ccccn3)n2)C1 (centres undefined),-1.67
3,O=C(C1CCCCC1)N1CCOC(c2cccc(Nc3ncc(Cc4ccccc4)s3)n2)C1 (centres undefined),2.33
4,COc1cc(NS(=O)(=O)c2ccc(NC(=O)/C=C/c3ccco3)cc2)nc(OC)n1,1.19
5,CCCN1CC(C(=O)N2CCC(c3cccc(Nc4ncc(C)s4)n3)CC2)CC1=O (centres undefined),-5.35
6,Cc1cnc(Nc2cccc(C3CCN(C(=O)c4cccc5cccnc45)CC3)n2)s1,-2
7,Cc1cc(C)nc(NS(=O)(=O)c2ccc(NC(=S)NC(=O)c3ccc(F)c(F)c3)cc2)n1,-2.13
8,Cc1cc(C)nc(NS(=O)(=O)c2ccc(NC(=O)CSc3nc4c(cc3C#N)CCC4)cc2)n1,-6.17
9,Cc1csc(Nc2cccc(C3CN(C(=O)CCOc4ccccc4C)CCO3)n2)n1 (centres undefined),62.8
10,Cc1csc(Nc2cccc(C3CN(C(=O)CCc4nc(C)no4)CCO3)n2)n1 (centres undefined),5.6
11,Cc1csc(Nc2cccc(C3CN(C(=O)CCC4CCCC4)CCO3)n2)n1 (centres undefined),21
12,Cc1csc(Nc2cccc(C3CCN(C(=O)c4nccc5ccccc45)CC3)n2)n1,-0.34
13,C[C@@H](N)C(=O)N1CCC(CO)(c2cccc(Nc3ncc(-c4ccccc4)s3)n2)CC1,-18.2
14,Cc1cnc(Nc2cccc(C3CCN(C(=O)C4(NC(=O)CC(C)(C)C)CCCCC4)CC3)n2)s1,-16.1
15,COc1ccccc1CCC(=O)N1CCC(c2cccc(Nc3ncc(C)s3)n2)CC1,19
16,Cc1csc(Nc2cccc(C3CCCN3C(=O)CCOc3ccccc3C)n2)n1 (centres undefined),11.5
17,Cc1ccc(C(=O)Nc2ccc(S(=O)(=O)Nc3cc(C)nc(C)n3)cc2)cc1,-1.57
18,Cc1ccnc(NS(=O)(=O)c2ccc(NS(=O)(=O)c3ccc(F)cc3)cc2)n1,-0.59
19,O=C(O)CCCNc1cccc2c1C(=O)N(C1CCC(=O)NC1=O)C2=O (centres undefined),3.32
20,Cc1cc(C)nc(NS(=O)(=O)c2ccc(Nc3nc(-c4cccnc4)cs3)cc2)n1,-1.15
21,Cc1cc(NS(=O)(=O)c2ccc(NC(=O)c3ccccc3C)cc2)nc(C)n1,-1.93
22,COCC(=O)N1CCC(c2cccc(Nc3ncc(C)s3)n2)CC1,-19.4

row,SMILES,relative growth recovery [%]
1,CC(=O)Nc1ccc(S(=O)(=O)Nc2ncccn2)cc1,-3.27
2,O=C(CCn1ncc2c1CCCC2)N1CCOC(c2cccc(Nc3nccs3)n2)C1 (centres undefined),14.7
3,CCc1ccccc1OCC(=O)Nc1ccc(S(=O)(=O)Nc2nc(C)cc(C)n2)cc1,-4.88
4,Cc1ccc(Oc2ccc(N3C(=O)c4ccc(Oc5ccc(N)cc5)cc4C3=O)cc2)cc1C,-8.53
5,Cc1ccc(Nc2nc(-c3sc(NC(=O)c4ccccc4)nc3C)cs2)nc1,111
6,Cc1ccnc(NS(=O)(=O)c2ccc(NC(=O)C34CC5CC(CC(C5)C3)C4)cc2)n1,-6.07
7,CC(=O)Nc1cccc(Oc2ccc3c(c2)C(=O)N(c2ccc(OC(C)=O)cc2)C3=O)c1,-2.76
8,Cn1cc(/C=C/C(=O)N2CCC(c3cc4ccccc4c(Nc4nccs4)n3)CC2)cn1,-18.7
9,Cc1cccc(C)c1OCC(=O)Nc1ccc(S(=O)(=O)Nc2ncccn2)cc1,1.77
10,Cc1cc(OCC(=O)Nc2ccc(S(=O)(=O)Nc3ncccn3)cc2)ccc1Cl,-0.26
11,Cc1cc(NS(=O)(=O)c2ccc(NC(=O)COc3ccccc3Cl)cc2)nc(C)n1,3.46
12,CCCCCOC(=O)c1ccc(N2C(=O)c3ccc(Oc4ccc(N)cc4)cc3C2=O)cc1,1.57
13,CC(=O)N1CCCCC1c1csc(Nc2ccccn2)n1 (centres undefined),1.36
14,Cc1cnc(Nc2cccc(C3CN(C(=O)CC4CCCCC4)CCO3)n2)s1 (centres undefined),-11.7
15,CCOc1cc(C(=O)Nc2ccc(S(=O)(=O)Nc3ncccn3)cc2)cc(OCC)c1OCC,0.09
16,Cc1cnc(Nc2cccc(C3CCN(C(=O)C4(NC(=O)C(C)(C)C)CCCCC4)CC3)n2)s1,-12.6
17,COc1ccc(C(=O)Nc2ccc(S(=O)(=O)Nc3ncccn3)cc2)c(OC)c1,-1.31
18,Cc1nc2ccccn2c1CC(=O)N1CCOC(c2cccc(Nc3nccs3)n2)C1 (centres undefined),10.9
19,O=C(c1cccc2ncccc12)N1CCOC(c2cccc(Nc3nccs3)n2)C1 (centres undefined),-7.12
20,CCC(Oc1ccccc1)C(=O)Nc1ccc(S(=O)(=O)Nc2ncccn2)cc1 (centres undefined),78.9
